High-throughput results: PubChem BioAssay, National Center for Advancing Translational Sciences (NCATS)
Sampled rows, rich in hits. Any-hit rate of the full collection: about 7.5%.
Luc counter: blocks Kinase-Glo luciferase, a counter-screen artifact | Potency, µM (top dose mostly 38.3 µM), inactives show at the top dose activity change, negative = inhibition, usual class: inhibitors | Kinase-Glo luciferase, ATP luminescence, 8 min | Q27757 | AID 1379 | actives 0.28% (n = 200,000); further: on the % scale 0 is the no-effect control and ±100 the full control effect; nearly all actives have a fitted effect of over 60% in size
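Luminescence was the read-out, taken after 8-minute incubation at ambient temperature. Luciferase turned over luciferin with 10 uM ATP in imidazole pH 7.2 buffer containing KCl, MgCl2, Tween 20 and BSA.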
Rab9 prom act: activates the Rab9 promoter; Huh7 Rab9 promoter-luciferase reporter, luminescence, 24 h; Potency, µM (highest dose often 9.22 µM), without a hit: at the top dose activation, negative = inhibition, hits mostly activators; actives 2.8% (n = 320,000); AID 485297; further: % of control where 0% means no effect; nearly all actives have a fitted effect of over 60% in size
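Huh7 reporter line, Rab9 promoter upstream of luciferase. Compound exposure 24 h at 37 °C in reduced-serum medium with 10% FBS. Read-out: luminescence.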
ELG1 genotox: genotoxicity induction in ELG1-luciferase HEK293T cells | HEK293T ELG1-luciferase reporter, luminescence, 16 h | Potency, µM (series often up to 46 µM), without a hit: at the highest dose activity change, positive = activation, usual class: activators | actives 1.3% (n = 330,000); further: % of control where 0% means no effect; nearly all actives have a fitted effect of over 60% in size
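HEK293T cells expressing luciferase-tagged ELG1 were exposed to compound or DMSO vehicle for 16 hr at 37 °C and 5% CO2. Luciferase activity was then measured with ONE-Glo after 30 min at room temperature.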
SMN2 splice enh: enhancers of SMN2 splice variant expression; Potency, µM (titrated, usually from 46.1 µM), for inactives: top-dose activity change, positive = activation, usual class: activators; actives 2.8% (n = 210,000); AID 1458; HEK293 SMN2-luciferase splicing reporter, luminescence, 30-36 h; further: % of control where 0% means no effect; nearly all actives have a fitted effect of over 55% in size
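qHTS luciferase splicing reporter: luminescence rises when SMN2 exon 7 is included in transfected HEK293 cells. Compound exposure lasted 30-36 h at 37C, with 4.5 mM final sodium butyrate as control, followed by a ONE-Glo read.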
NPC1 prom act: activates the NPC1 promoter; Huh7 NPC1 promoter luciferase reporter, 24 h; Potency, µM (highest dose often 9.22 µM), inactives show at the top dose activation, most hits filed as activators; actives 2.4% (n = 320,000); further: % of control where 0% means no effect; nearly all actives have a fitted effect of over 60% in size
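Luciferase expression driven by the NPC1 promoter was measured in stably transfected Huh7 cells after a 24 h compound incubation, using a luciferase reagent and a luminescence read.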
FLuc counter: counter-screen for miR-21 project: firefly luciferase inhibitors or activators; P08659; purified FLuc, Km substrates, luminescence inhibition; Potency, µM (titrated, usually from 57.5 µM), without a hit: at the highest dose activity change, negative = inhibition, most hits filed as inhibitors; actives 6.9% (n = 360,000);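 further: plate controls were vehicle for no effect and reference inhibitor for full effect; nearly all actives have a fitted effect of over 55% in size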
Target sequence (P08659 whole entry, looked up): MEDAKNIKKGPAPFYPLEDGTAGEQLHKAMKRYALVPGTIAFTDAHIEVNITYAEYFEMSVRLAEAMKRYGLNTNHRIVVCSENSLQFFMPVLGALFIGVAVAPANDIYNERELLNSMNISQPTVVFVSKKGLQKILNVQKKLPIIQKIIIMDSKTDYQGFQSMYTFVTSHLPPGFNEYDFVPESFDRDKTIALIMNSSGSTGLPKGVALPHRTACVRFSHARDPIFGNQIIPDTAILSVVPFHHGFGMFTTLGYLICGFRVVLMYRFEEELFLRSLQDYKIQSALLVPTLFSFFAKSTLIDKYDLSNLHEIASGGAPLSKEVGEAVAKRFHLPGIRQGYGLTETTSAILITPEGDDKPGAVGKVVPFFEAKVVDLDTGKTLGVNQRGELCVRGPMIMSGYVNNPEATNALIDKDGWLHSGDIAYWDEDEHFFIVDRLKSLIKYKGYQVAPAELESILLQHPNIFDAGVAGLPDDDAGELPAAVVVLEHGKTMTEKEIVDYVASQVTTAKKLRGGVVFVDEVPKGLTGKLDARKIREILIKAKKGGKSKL
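Biochemical qHTS of compounds, final roughly 60 µM downward over six points, against 10 nM purified firefly luciferase using Km concentrations of substrates (10 uM D-luciferin, 10 uM ATP) in Tris acetate pH 7.5 buffer; luminescence output.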
Starred values were filed as active, the others as inactive; ? = inconclusive; · = not tested or not shown; [ ] = another dose, or the depositor's remark. The call rests on the fitted dose curve; in most records, active means well fitted curve in the direction sought with a large enough effect; inconclusive means small, poorly fitted or top-dose-only effect, or another doubt; inactive means no such curve, though single readings can be large; an effect the other way counts as inactive or inconclusive. Potency means the concentration at half of the fitted maximal effect.

SMILES | Luc counter | Rab9 prom act | ELG1 genotox | SMN2 splice enh | NPC1 prom act | FLuc counter
O=C(CSCc1cc(=O)c2ccccc2[nH]1)Nc1cccc(C(F)(F)F)c1 | · | · | · | · | · | -5.1%
Nc1nc(SCC(=O)Nc2cc(-c3ccccc3)nn2-c2ccccc2)n[nH]1 | -8.3% | -3.7% | 3.4% | 21.8% | -1.6% | -19.0%
COc1ccccc1OCC(O)CNCc1ccc2c(c1)OCO2 (stereo unspecified) | · | -0.3% | -3.8% | · | 0.7% | -2.1%
CC1C(=O)NN=C1C(=O)N/N=C\C(Br)=C\c1ccccc1 (stereo unspecified) | -25.2% | 2.24µM* | ? | 22.4µM* | 2.51µM* | 1.51µM*
COc1ccccc1NC(=O)CSc1nnc(-c2ccoc2C)o1 | · | ? | ? | · | ? | -15.3%
S=C(NCCc1ccccc1)Nc1ccc(Br)cc1 | 0.7% | ? | 14.0% | 20µM* | 20.5% | 19µM*
CCCCC/C=C\C/C=C\CCCCCCCCCC(=O)NCCCC(=O)O | 2.5% | · | · | 1.5% | · | ·
O=C(CN1C(=O)c2cccc3cccc1c23)Nc1cccc(F)c1 | · | · | · | -6.0% | · | -0.5%
COc1ccc(-n2c(C)cc(C(=O)CSc3ccc(NC(C)=O)cc3)c2C)cc1 | 2.7% | 19.4% | 4.3% | -32.8% | 28.2% | ?
COCCN(C(=O)COC(=O)/C=C/c1nc2ccccc2s1)c1c(N)n(Cc2ccccc2)c(=O)[nH]c1=O | · | -2.1% | -22.3% | · | 2.2% | 21.3µM*
CN(C(=O)COC(=O)c1cccnc1Nc1ccccc1F)C1CCS(=O)(=O)C1 (stereo unspecified) | -21.2% | -0.9% | -0.3% | -15.1% | -1.1% | -0.8%
O=C(Nc1cccc(-c2cn3ccccc3n2)c1)c1cnccn1 | -4.8% | 28.7% | -2.1% | ? | 24.8% | 12µM*
CCOC(=O)c1ccc(NC(=O)Nc2cccc(C)n2)cc1 | -4.0% | 5.3% | ? | 5.7% | 10.0% | 0.6%
Cc1ccc(NC(=O)c2cc(NC(=O)c3ccco3)ccc2N2CCOCC2)cc1Cl | -0.5% | -0.3% | 8.5% | -4.4% | -9.7% | 4.6%
COc1ccccc1C(=O)c1cn(CC(=O)Nc2ccccc2F)c2nc(C)ccc2c1=O | · | · | · | · | · | -5.9%
COc1ccc(NC(=O)c2sc3nc4c(cc3c2N)CCCCCC4)cc1OC | · | · | · | 0.9% | · | -2.3%
Cc1ccc(C2CC(=O)C=C(Nc3ccc(Cl)cc3)C2)cc1 (stereo unspecified) | 5.6% | 1.4% | 2.3% | -2.8% | 0.8% | -1.2%
O=C(COC(=O)c1cccc(-n2cnnn2)c1)c1ccc(F)cc1 | · | 2.82µM* | ? | · | 3.16µM* | 16.9µM*
COc1ccc(/C=C2\Oc3cc(OCC(N)=O)ccc3C2=O)cc1OC | · | 6.7% | 3.4% | · | -5.3% | 12µM*
O=C(CSc1nc2ccc(NC(=O)C3CCCCC3)cc2s1)NCC1CCCO1 (stereo unspecified) | 0.8% | 17.5% | -1.7% | -8.8% | 13.0% | 16.9µM*
COC(=O)N/N=C/c1cc(N=Nc2ccccc2Cl)ccc1O | · | ? | 5.1% | · | ? | 6.01µM*
Cc1cc(C(F)(F)F)c2c(N)c(C(=O)Nc3cc(C)on3)sc2n1 | -5.0% | 3.55µM* | ? | -43.3% | ? | ?
O=C(NCCN1CCOCC1)c1cc(-c2ccc(Cl)c(Cl)c2)on1 | · | 1.6% | 0.2% | · | -4.5% | -0.9%
CCN(C(=O)COC(=O)c1cc(OC)ccc1Br)C1CCS(=O)(=O)C1 (stereo unspecified) | · | · | 0.7% | · | · | ·
COc1ccc2nc(NC(=O)CSc3nnnn3C)sc2c1 | -4.5% | 3.16µM* | 14.5% | · | 2.82µM* | ?
Cn1cc([N+](=O)[O-])c(C(=O)Nc2ccc3nc(-c4ccccc4)[nH]c3c2)n1 | -2.5% | ? | ? | 15.8µM* | 3.16µM* | 4.78µM*
CSc1cccc(NC(=O)N2CCc3ccc(NC(=O)c4ccccn4)cc3C2)c1 | · | 3.98µM* | -6.6% | · | 2.51µM* | 8.49µM*
